An excerpt weighted towards active compounds, which were near 4.6% of everything screened.
D1 ag: agonists of human D1 dopamine receptor | P21728 | HEK293 T-REx D1 cells, calcium flux, agonist mode | activation, % at 2 µM | 360,000 compounds, 1% hits | AID 504660
Target sequence (P21728 whole entry, looked up): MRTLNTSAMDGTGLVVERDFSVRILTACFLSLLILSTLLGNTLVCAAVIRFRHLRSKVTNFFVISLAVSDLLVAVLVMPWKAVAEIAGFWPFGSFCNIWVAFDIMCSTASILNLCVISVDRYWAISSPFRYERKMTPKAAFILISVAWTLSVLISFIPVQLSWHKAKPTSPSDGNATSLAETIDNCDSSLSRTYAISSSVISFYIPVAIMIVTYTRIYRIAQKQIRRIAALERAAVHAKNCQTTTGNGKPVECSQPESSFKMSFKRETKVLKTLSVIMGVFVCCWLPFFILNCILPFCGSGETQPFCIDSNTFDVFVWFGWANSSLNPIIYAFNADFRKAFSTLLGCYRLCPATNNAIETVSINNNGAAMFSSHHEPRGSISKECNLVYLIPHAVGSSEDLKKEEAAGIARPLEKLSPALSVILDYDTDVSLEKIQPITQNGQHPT
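Agonism was scored from calcium flux recorded over 180 s (1 read/s) after pintool compound addition, following a 10-cycle baseline. Cells were inducible force-coupled HEK293 TREx D1, plated overnight at 30 C and loaded with no-wash calcium dye.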
D1 PAM: enhances dopamine response at the human D1 receptor; potentiation, % at 10 µM; 360,000 compounds, 0.036% hits; AID 504651; HEK293 TREx D1 cells, calcium flux, dopamine EC20 potentiation; P21728; in the data active = potentiation above about 30%
D1 antag: antagonists of human D1 dopamine receptor; AID 504652; P21728; HEK293 TREx D1 cells, calcium flux, dopamine EC80; active compounds read low; 360,000 compounds, 3.2% hits; activity change, negative = inhibition, % at 10 µM; in the data active = activity change below about -30%
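HEK293 T-REx cells expressing inducible, force-coupled D1 receptor; no-wash Ca dye, 30–90 min RT. Cmpd → 180 s read at 1 Hz → EC80 DA → 180 s read.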
TRHR ag: agonists of human TRH receptor | AID 493084 | activation, % at 2 µM | P34981 | TRHR cells, calcium flux fluo-8, FDSS agonist mode | 360,000 compounds, 0.18% hits
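TRHR-expressing cells, plated overnight in medium with 10% serum, were loaded with fluo-8 calcium dye at room temperature. After a 10 s baseline, library compound was pin-added and calcium release was recorded kinetically (ex 480/em 530) as agonist response.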
TRHR enhancer: allosteric enhancers of human TRH receptor; TRHR cells, fluo-8 calcium fluorescence, EC20 TRH enhancement; AID 493056; P34981; 360,000 compounds, 0.66% hits; enhancement, % at 2 µM; in the data active = enhancement above about 30%
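TRHR-expressing cells loaded with fluo-8 calcium dye were read kinetically (ex 480/em 530) during compound addition, then stimulated with an EC20 of TRH (10 nM final). Enhancement of the Gq-mediated intracellular calcium response was scored.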
Of the large screens only hits and unclear results are named; the others gave an inactive call. Cut-off read from the data, not from the text of the source, unless noted: active = activation above about 30%; inactive = the rest.

Cc1ccc(C)c(OCc2cc(C(=O)N(C)Cc3ccccn3)no2)c1	D1 antag -44
COc1ccc(N2CCN(CCNC(=O)Nc3ccc(Cl)cc3)CC2)cc1	D1 ag 37.8
CC(C)C[C@H](N)c1nnc(SCc2ccc(Cl)cc2Cl)o1	none
CN(CC(=O)NC(=O)NCc1ccccc1)Cc1ccc(Cl)c(Cl)c1	none
O=C(Nc1ccc(F)cc1)Nc1nnc(-c2ccccc2)o1	none
COc1ccc(N2C3=[N+](CC2(C)O)c2ccccc2CC3)cc1 (stereo not given)	D1 antag -89
O=C(c1ccc(CS(=O)Cc2ccc(Cl)cc2)o1)N1CCN(c2ccccn2)CC1 (stereo not given)	D1 antag -36
Cc1ccc(N(Cc2ccccc2)C(=O)c2cc(S(=O)(=O)N3CCOCC3)ccc2Cl)cc1	none
N#Cc1c(NC(=O)c2cnccn2)sc2c1CCCC2	none
CN1/C(=C/C=C(C#N)C#N)C(C)(C)c2ccccc21	D1 ag 116
Cc1cc(C)nc(/N=C(\N)Nc2cccc([N+](=O)[O-])c2)n1	D1 ag 34
O=C(Nc1cccc(Cl)c1)Nc1cnccn1	D1 antag -45
Cc1csc2nc3cc(C(N)=O)ccc3c(=O)n12	D1 antag -44
Cc1ccccc1C(=O)Nc1cc(S(=O)(=O)N2CCCCC2)ccc1N1CCN(C)CC1	none
Cc1cc(NC(=O)CSc2nc3ccccc3c(=O)n2CCCC(=O)NCc2ccccc2)n[nH]1	D1 antag -35
CCOCCCNC(=O)C1CCCN(c2ncnc3onc(C)c23)C1 (stereo not given)	none
N#Cc1ccc2[nH]c(CO)c(-c3ccccc3)c2c1	D1 antag -40
COc1cccc(OC)c1CN1CCCC(C(=O)c2ccccc2SC)C1 (stereo not given)	D1 antag -56.7
Cc1cccc(-c2csc3ncnc(Sc4nnnn4C)c23)c1	none
Cc1ccc2[nH]nc(C(=O)N3CCCC(C(=O)c4ccc(Cl)cc4)C3)c2c1 (stereo not given)	none
CC(C)C[C@H](NC(=O)c1nc[nH]c1C(=O)NC(c1ccccc1)c1ccccc1)C(=O)OC(C)(C)C	D1 antag -32.8
CCOc1ccc(Nc2sc(C(=O)c3ccc4c(c3)OCO4)c(N)c2S(=O)(=O)c2ccc(C)cc2)cc1	D1 ag 37
CCC(C(=O)Nc1ccc(C(=O)OC)cc1)n1c(=O)c(-c2ccccc2NC(C)=O)nc2ccccc21 (stereo not given)	none
O=C1CN(C(=O)COC(=O)CNC(=O)c2ccc(Cl)cc2)c2ccccc2N1	none
Cc1c(Cl)cccc1NC(=O)CSc1nc(=O)[nH]c2c1CCC2	none (no result: D1 antag)
Cc1c(C)n(Cc2ccc(F)cc2)c2ccc(C(=O)NCCCN3CCOCC3)cc12	D1 antag -37
COc1cc(-c2nnn(CC(=O)Nc3ccc(OC(F)(F)F)cc3)n2)cc(OC)c1OC	D1 antag -32
CCc1ccc(C(=O)CSc2nnc(C3CC3)n2C2CC2)cc1	none
CN(C)CCCNCCCCNC(=O)/C=N/O	none
CN(CC1CCN(CCc2cccc(C(F)(F)F)c2)CC1)C(=O)c1ccc(F)cc1F	none
O=C(O)c1ccc(S(=O)(=O)NCc2cccnc2)cc1	TRHR enhancer 35.4
CCOC(=O)c1c(CSCc2ccccc2)oc2ccc(O)c(CN(C)C)c12	D1 ag 36.3
CCCCOC(=O)CSc1nc2c(cc1C#N)C(=O)CC(C)(C)C2	D1 antag -39
CCOC(=O)CNC(=O)CSc1nnc(-c2ccccc2OC)n1CC	none
CN1CCN(/N=C/c2ccc(N(c3ccccc3)c3ccccc3)cc2)CC1	none
Cc1ccc(-c2cc(-c3ccc(F)cc3)nc(N)c2C#N)o1	D1 antag -59
CC1(c2ccccc2)NC(=O)N(CC(=O)NCc2ccc3c(c2)OCO3)C1=O (stereo not given)	none
CCOc1ccc(N2CC(C(=O)Nc3ccccn3)CC2=O)cc1 (stereo not given)	D1 antag -36
Cc1nc(N2CCC3(CC2)OCCO3)c2nnn(Cc3ccccc3F)c2n1	none
Cc1ccccc1OCCOC(=O)c1cc(S(=O)(=O)N2CCCCC2)ccc1N1CCOCC1	none
CCn1cc(/C=C/C(=O)Nc2c(C)nn(Cc3ccccc3)c2C)cn1	TRHR enhancer 35
Cc1ccnc(SCC(=O)NC2CC2)n1	none
O=[N+]([O-])c1ccc(N/N=C/c2sc(N3CCOCC3)nc2-c2ccccc2)c(S(=O)(=O)Nc2ccccc2Cl)c1	D1 ag 79, D1 antag -34
O=C(Nc1ccc(F)cc1)c1nc(S(=O)(=O)Cc2ccccc2)ncc1Cl	D1 antag -51
C1CCN(c2nc3nonc3nc2N2CCCC2)C1	none
Nc1nonc1-n1nnc(C(=O)N/N=C/c2ccc(F)cc2)c1-c1ccc2c(c1)OCO2	none
CC(C)(C)c1ccc(-c2n[nH]c(=S)n2Cc2ccccc2)cc1	D1 ag 91
O=C(N/N=C/c1ccco1)c1cc(-c2cccc3ccccc23)n[nH]1	TRHR enhancer 35.8
O=C(CSc1nc2ccc(NC(=O)C3CCCCC3)cc2s1)NCC1CCCO1 (stereo not given)	none
Cc1nn(CCc2nn[nH]n2)c2nc(-c3ccc(C4CCCCC4)cc3)cc(C(F)(F)F)c12	D1 antag -46
COc1ccc(S(=O)(=O)n2nc(-n3c(C)ccc3C)c3c(F)cccc32)cc1OC	D1 antag -34
C/C(=N\NC(=O)c1c(C)nc2ccccn12)c1ccccc1F	none
Cc1cccc(C)c1NC(=O)N1CCC(C(=O)c2ccc(F)cc2)CC1	none (no result: D1 PAM)
CCN1CCN(CCCOc2ccc(Cl)cc2Br)CC1	D1 ag 59
O=C(O)C1Cc2c([nH]c3ccccc23)C(c2ccc3c(c2)OCO3)N1 (stereo not given)	none
Cc1ccc(NC(=O)CN(c2ccc(Cl)cc2)S(=O)(=O)c2cc([N+](=O)[O-])ccc2Cl)c(C)c1	D1 antag -56.0
CSc1nnc2c3cc(C)ccc3n(Cc3ccccc3)c2n1	none
O=C(NCc1ccco1)c1ccc2c(c1)N(Cc1c(F)cccc1Cl)C(=O)c1ccccc1S2	none
CCc1ccc(CN2CCC(n3nccc3NC(=O)c3ccc4c(c3)OCO4)CC2)cc1	none
O=[S+]([O-])(c1ccc2c(c1)OCCO2)N1CCN([S+](=O)([O-])c2c(O)cc(F)cc2F)CC1	D1 antag -48
Cc1c(C(=O)N2CCN(S(=O)(=O)c3ccccc3F)CC2)oc2c(Cl)cccc12	none
CC1=CC(C)(C)NC(=S)N1c1ccc(C)cc1C	none
O=C(CNC(=O)c1ccc(S(=O)(=O)N2CCCC2)cc1)N/N=C/c1ccccc1Cl	none
CN(CC(=O)Nc1ccccc1Cl)C(=O)COC(=O)c1nc(Cl)c(Cl)c(Cl)c1Cl	none
COc1ccc(OCC(=O)NNC(=O)Nc2cccc(Cl)c2)cc1	TRHR enhancer 34
COc1ccc(C)cc1Nc1n[n+](C)c(-c2ccc(O)cc2O)s1	D1 antag -30
Fc1ccc(-c2nn(-c3ccccc3)cc2CNCc2ccccc2)cc1	none
CCOC(=O)C1CSC(CC(=O)Nc2ccc(OC(F)(F)F)cc2)C(=O)N1 (stereo not given)	D1 antag -32
COc1ccc(/C=N/NC(=O)CCn2cnc3ccccc32)cc1	D1 antag -51
O=C(NC1CCCCC1)N(Cc1nc2ccccc2c(=O)[nH]1)C1CCCCC1	none
O=[N+]([O-])c1ccc(N2CCN(c3ccc(F)cc3)CC2)cc1	none
CS(=O)(=O)N1CCN=C1SCc1ccccc1	TRHR enhancer 32
C/C(=N\NC(=O)CSCc1ccc([N+](=O)[O-])cc1)c1ccccc1O	D1 antag -86.7

Screens: PubChem, National Center for Advancing Translational Sciences (NCATS)
